# Activity calls are given as the source filed them.
# Assays:
# [1] = binders of probe aFSTL3 on microarray, primary screen, stem cell growth factor project, biochemical, small-molecule microarray, fluorescence 635/667 (AID 1064); details: higher = more signal;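 note: measures binding of the biotinylated anti-FSTL3 antibody to printed compounds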
# [2] = binders from COS7 lysate, DM2A8 probe, primary screen, torsin A project, cell lysate, small-molecule microarray, fluorescence 635/667 (AID 1065); details: higher = more signal, COS7 lysate expressing mutant human TOR1A
# [3] = binders of probe aFGF2 on microarray, primary screen, stem cell growth factor project, biochemical, small-molecule microarray, fluorescence 635/667 (AID 1067); details: higher = more signal;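 note: measures binding of biotinylated aFGF2 protein to printed compounds on slides; z-score merges feature fluorescence and signal-to-noise across triplicate slides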
# [4] = binders of probe aFGF10 on microarray, primary screen, stem cell growth factor project, biochemical, small-molecule microarray, fluorescence 635/667 (AID 1071); details: higher = more signal;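 note: score merges 667 nm spot intensity and signal to noise from triplicate slides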
# [5] = biological target: Neurogenic locus notch homolog protein 2 (Homo sapiens) (UniProt Q04721); experiment: Notch2 binders on small-molecule microarrays, primary screen, biochemical, small-molecule microarray, 635 nm fluorescence, stem cell growth factors (AID 1073); details: Notch2 binding, higher = more signal
# [6] = biological target: Pro-neuregulin-1, membrane-bound isoform (Homo sapiens) (UniProt Q02297); experiment: NRG1 binders on small-molecule microarrays, primary screen, psychiatric disease protein project, biochemical, small-molecule microarray, fluorescence 635/667 (AID 1075); details: NRG1 binding, 635 nm fluorescence, higher = more signal;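 note: score combines 667 nm spot fluorescence with signal to noise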
# [7] = test system: Neuregulin-1 EGF-like domain; experiment: binders of neuregulin-1 EGF-like domain, primary screen, biochemical, small-molecule microarray, 635 nm fluorescence (AID 1081); details: small-molecule microarray binding, higher = more signal;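 note: binding of the protein to compounds printed on small-molecule microarray slides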
# [8] = FRG1 promoter luciferase signal modulators, primary screen, FRG1 inhibition for FSHD, cell-based, C2C12 myotubes, firefly/Renilla luciferase, luminescence (AID 1084); details: higher = more signal, called active from +8 up or from −8 down
# [9] = binders of probe aFST on microarray, primary screen, stem cell growth factor project, biochemical, small-molecule microarray, fluorescence 635/667 (AID 1086); details: higher = more signal;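 note: score merges 667 nm fluorescence with signal-to-noise of each printed compound spot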
# [10] = binders of probe aHhip on microarray, primary screen, stem cell growth factor project, biochemical, small-molecule microarray, fluorescence 635/667 (AID 1087); details: higher = more signal;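 note: score merges spot fluorescence at 667nm with spot signal to noise ratio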
# [11] = test system: PRMT1 (protein arginine N-methyltransferase 1); experiment: PRMT1 binders on small-molecule microarrays, primary screen, biochemical, small-molecule microarray, 635 nm fluorescence (AID 1088); details: small-molecule microarray binding, higher = more signal;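 note: binding of Prmt1 protein to compounds spotted on small-molecule microarray slides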
# [12] = yeast growth modulation, basal conditions, primary screen, YJM789 clinical isolate, OD600, 24 h (AID 1089);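 note: growth of clinical yeast isolate S. cerevisiae YJM 789 seeded 1000 cells per well; test concentration not given here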; details: S. cerevisiae YJM789 growth, higher = more signal, called active from +8 up or from −8 down
# [13] = fission yeast growth modulation, primary screen, strain 972, OD600, 24 h, no modulator (AID 1090);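 note: basal condition with compound alone and no growth modifier present; test concentration not given here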; details: S. pombe 972 growth, higher = more signal, called active from +8 up or from −8 down
# [14] = S. cerevisiae growth modulation with rapamycin, primary screen, strain BY4716, OD600, 96 h (AID 1091); details: higher = more signal, called active from +8 up or from −8 down; note: test concentration not given here
# [15] = biological target: Torsin-1A-interacting protein 2 (Homo sapiens) (UniProt Q8NFQ8); experiment: LULL1 binders on small-molecule microarray, primary screen, cell lysate, human LULL1 lysate, 635/667 nm fluorescence (AID 1092); details: hLULL1 lysate binding, 635 nm fluorescence, higher = more signal;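 note: probe is lysate of COS7 cells overexpressing human LULL1; score merges per-feature 667 nm fluorescence with signal-to-noise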
# [16] = E. coli growth modulation, two-sided OD650, primary screen, E. coli filamentation project, strain DRC41, 24 h (AID 1093); details: OD650, 24 h, higher = more signal, called active from +8 up or from −8 down;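 note: MC1000 strain lacking acrAB efflux and sulA so SOS filamentation is blocked; test concentration not given here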
# [17] = small-molecule microarray binders of probe aLefty2, primary screen, biochemical, biotinylated probe, 635/667 nm fluorescence (AID 1094); details: higher = more signal;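 note: score merges spot fluorescence near 667 nm with spot signal-to-noise ratio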
# [18] = test system: Noggin (protein binding on small-molecule microarray); experiment: Noggin binders on small-molecule microarray, primary screen, biochemical, 635/667 nm fluorescence (AID 1095); details: 635 nm fluorescence, higher = more signal;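 note: score merges 667 nm feature fluorescence with signal to noise over triplicate slides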
# [19] = biological target: Neurogenic locus notch homolog protein 3 (Homo sapiens) (UniProt Q9UM47); experiment: NOTCH3 binders on small-molecule microarray, primary screen, biochemical, 635/667 nm fluorescence (AID 1096); details: NOTCH3 binding, 635 nm fluorescence, higher = more signal
# [20] = small-molecule microarray binders of probe aEGFR, primary screen, biochemical, biotinylated probe, 635/667 nm fluorescence (AID 1097); details: higher = more signal;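 note: probe is a biotinylated anti-EGFR antibody binding compounds printed on slides; score combines fluorescence near 667 nm and signal to noise of each spot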
# Neurogenic locus notch homolog protein 3 (Homo sapiens), sequence (Q9UM47 whole entry, looked up): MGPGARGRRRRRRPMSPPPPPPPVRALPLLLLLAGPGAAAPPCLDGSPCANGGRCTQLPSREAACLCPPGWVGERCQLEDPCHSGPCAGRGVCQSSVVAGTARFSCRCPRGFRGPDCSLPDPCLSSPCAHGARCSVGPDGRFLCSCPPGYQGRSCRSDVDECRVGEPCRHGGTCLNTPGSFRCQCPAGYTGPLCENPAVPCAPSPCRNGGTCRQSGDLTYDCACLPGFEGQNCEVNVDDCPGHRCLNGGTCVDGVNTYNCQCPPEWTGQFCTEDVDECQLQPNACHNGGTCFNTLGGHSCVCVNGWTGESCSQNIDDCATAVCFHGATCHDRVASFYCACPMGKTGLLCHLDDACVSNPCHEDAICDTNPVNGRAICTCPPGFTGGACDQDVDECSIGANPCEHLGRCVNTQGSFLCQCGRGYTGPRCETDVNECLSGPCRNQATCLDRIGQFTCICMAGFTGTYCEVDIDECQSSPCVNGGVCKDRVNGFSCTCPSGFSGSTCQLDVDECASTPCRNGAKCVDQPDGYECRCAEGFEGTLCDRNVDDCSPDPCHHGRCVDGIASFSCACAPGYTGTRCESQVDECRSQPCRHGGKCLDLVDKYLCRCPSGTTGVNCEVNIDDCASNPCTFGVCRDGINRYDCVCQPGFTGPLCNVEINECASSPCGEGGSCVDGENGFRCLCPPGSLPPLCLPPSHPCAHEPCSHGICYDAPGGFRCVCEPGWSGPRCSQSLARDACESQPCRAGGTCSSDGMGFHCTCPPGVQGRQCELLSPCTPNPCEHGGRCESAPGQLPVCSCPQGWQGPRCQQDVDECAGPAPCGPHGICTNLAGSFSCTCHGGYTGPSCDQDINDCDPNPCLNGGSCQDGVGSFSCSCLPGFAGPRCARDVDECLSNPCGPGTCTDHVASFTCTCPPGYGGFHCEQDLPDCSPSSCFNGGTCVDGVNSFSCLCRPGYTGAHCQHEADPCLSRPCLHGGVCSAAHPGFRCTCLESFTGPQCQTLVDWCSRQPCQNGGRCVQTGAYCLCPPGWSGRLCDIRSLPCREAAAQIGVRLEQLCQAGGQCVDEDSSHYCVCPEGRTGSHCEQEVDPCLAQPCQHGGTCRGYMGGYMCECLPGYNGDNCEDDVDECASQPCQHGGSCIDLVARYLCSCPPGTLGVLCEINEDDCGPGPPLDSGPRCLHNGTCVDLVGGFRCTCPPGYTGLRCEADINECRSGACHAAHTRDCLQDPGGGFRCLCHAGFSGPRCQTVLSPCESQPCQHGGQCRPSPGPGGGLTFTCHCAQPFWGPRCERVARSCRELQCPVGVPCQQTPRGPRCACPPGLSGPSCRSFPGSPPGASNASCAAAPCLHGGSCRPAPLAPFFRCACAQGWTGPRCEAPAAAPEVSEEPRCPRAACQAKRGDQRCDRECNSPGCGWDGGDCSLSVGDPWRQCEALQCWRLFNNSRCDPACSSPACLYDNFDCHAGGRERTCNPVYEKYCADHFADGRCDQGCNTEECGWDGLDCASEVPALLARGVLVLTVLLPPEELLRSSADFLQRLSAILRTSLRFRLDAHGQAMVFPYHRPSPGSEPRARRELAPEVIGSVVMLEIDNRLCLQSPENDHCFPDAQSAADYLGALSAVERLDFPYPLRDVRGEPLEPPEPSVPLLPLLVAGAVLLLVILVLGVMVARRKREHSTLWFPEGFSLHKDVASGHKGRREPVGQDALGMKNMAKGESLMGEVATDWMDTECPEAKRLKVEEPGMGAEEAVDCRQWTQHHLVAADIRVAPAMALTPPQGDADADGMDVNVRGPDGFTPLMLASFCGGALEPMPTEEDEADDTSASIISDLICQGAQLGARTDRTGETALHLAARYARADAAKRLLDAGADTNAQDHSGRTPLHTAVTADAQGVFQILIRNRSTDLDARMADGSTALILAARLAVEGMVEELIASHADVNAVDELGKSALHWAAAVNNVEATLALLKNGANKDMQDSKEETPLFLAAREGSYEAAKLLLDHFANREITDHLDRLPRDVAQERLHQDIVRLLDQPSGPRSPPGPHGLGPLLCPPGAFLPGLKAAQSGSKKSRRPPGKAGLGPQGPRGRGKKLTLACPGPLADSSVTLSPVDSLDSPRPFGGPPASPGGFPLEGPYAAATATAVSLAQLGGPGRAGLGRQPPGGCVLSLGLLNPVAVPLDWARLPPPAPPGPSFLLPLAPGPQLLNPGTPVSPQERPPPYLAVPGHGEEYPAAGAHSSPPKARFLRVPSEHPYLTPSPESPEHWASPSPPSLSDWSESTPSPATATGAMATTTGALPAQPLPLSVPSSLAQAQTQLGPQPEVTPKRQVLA
# Neurogenic locus notch homolog protein 2 (Homo sapiens), sequence (Q04721 whole entry, looked up, canonical isoform): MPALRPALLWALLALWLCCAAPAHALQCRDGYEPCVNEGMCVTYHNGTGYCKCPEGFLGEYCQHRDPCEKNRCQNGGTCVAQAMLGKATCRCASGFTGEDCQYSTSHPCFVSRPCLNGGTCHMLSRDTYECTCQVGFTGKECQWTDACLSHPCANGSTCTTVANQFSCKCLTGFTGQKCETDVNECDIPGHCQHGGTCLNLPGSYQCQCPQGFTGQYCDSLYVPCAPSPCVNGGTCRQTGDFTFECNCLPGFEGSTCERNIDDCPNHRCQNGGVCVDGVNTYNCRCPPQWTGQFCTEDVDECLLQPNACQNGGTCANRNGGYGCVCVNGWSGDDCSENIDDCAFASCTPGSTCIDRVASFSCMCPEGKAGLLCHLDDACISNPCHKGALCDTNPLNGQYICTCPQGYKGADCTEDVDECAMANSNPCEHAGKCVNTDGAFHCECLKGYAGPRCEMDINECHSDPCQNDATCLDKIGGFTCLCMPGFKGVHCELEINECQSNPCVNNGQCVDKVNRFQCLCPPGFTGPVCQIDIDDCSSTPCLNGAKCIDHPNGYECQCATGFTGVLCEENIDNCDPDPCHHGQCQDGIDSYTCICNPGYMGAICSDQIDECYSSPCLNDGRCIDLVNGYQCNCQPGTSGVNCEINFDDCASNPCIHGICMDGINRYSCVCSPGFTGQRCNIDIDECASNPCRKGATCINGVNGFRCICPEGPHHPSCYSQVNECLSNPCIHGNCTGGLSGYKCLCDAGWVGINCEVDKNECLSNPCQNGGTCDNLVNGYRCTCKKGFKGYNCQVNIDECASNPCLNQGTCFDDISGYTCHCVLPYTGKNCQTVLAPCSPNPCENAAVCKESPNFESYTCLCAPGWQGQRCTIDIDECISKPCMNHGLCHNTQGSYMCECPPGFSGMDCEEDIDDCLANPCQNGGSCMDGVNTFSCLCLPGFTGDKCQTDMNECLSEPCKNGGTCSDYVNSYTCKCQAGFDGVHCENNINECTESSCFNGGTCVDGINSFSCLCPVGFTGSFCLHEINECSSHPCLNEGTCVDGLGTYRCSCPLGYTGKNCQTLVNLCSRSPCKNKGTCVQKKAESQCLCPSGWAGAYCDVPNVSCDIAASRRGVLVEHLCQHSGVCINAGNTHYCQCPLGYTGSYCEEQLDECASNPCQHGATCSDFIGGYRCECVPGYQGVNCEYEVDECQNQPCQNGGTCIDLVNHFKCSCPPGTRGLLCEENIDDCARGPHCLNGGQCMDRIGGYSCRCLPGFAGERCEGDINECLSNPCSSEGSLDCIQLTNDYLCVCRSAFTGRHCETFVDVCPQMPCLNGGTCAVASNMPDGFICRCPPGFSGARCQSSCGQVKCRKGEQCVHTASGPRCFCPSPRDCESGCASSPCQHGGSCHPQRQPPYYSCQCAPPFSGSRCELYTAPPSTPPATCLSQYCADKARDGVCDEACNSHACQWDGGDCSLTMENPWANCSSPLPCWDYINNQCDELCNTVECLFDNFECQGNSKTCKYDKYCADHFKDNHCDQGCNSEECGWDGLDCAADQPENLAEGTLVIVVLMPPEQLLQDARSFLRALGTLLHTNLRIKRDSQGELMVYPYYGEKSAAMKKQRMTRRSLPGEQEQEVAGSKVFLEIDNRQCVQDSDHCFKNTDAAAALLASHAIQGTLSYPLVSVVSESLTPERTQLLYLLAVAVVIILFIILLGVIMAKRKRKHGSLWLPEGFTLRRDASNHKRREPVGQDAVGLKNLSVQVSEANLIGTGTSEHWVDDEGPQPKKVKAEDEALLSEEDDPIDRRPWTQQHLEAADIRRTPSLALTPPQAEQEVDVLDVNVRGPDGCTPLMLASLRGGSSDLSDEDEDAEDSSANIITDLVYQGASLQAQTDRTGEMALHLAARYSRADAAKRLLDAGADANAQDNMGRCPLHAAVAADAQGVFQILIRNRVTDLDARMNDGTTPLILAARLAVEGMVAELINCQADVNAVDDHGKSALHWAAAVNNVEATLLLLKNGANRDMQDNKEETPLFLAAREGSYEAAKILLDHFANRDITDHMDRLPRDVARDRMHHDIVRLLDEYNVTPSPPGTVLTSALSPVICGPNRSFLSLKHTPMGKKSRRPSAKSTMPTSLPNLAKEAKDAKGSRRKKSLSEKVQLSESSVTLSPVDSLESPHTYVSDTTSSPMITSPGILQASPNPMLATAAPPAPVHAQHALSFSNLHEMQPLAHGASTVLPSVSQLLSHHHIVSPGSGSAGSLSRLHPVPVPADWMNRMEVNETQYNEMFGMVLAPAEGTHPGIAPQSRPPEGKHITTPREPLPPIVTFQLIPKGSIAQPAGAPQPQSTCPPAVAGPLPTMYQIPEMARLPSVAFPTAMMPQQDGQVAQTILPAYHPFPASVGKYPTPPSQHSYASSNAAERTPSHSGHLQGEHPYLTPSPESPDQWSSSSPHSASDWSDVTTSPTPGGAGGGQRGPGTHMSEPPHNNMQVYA
SMILES,composite z-score [1],composite z-score [2],composite z-score [3],composite z-score [4],composite z-score [5],composite z-score [6],composite z-score [7],z-score [8],composite z-score [9],composite z-score [10],composite z-score [11],z-score [12],z-score [13],z-score [14],composite z-score [15],z-score [16],composite z-score [17],composite z-score [18],composite z-score [19],composite z-score [20]
CC(C)CN1C(=O)[C@@]2(Cc3ccccc31)c1ccccc1C(=O)N(Cc1ccccc1C(F)(F)F)[C@H]2c1ccc(CO)cc1,0.0106,-0.0077,-0.167,0.2,-0.202,-0.84,-1.12,-1.04 (inactive),0.0594,-0.374,-1.7,-1.17 (inactive),-0.147 (inactive),-3 (inactive),-1.21,-0.861 (inactive),0.0169,-0.0224,-0.527,-0.187
C=C(CCCC)/C(=C/C[C@@H](OC(=O)c1ccncc1)c1cccc(OCCO)c1)c1cnc2ccccc2c1,0.186,0.935,0.049,1.03,1.3,0.972,1.13,2.51 (inactive),0.0095,0.443,1.57,-2.12 (inactive),-1.98 (inactive),1.53 (inactive),1.52,0.657 (inactive),0.0113,1.55,1.06,0.0617
CC=CC(O)C1C=CC2C(=O)N(c3ccccc3)C(=O)C2N1Nc1ccccc1 (stereo not given),0.393,0.274,-0.0114,1.02,1.68,1.91,1.29,0.568 (inactive),1.14,-0.0852,1.55,0.0831 (inactive),-0.32 (inactive),-0.474 (inactive),3.33,0.143 (inactive),0.209,0.0919,1.09,0.113
C=CC[C@@]12N=C(c3ccc(OCCCO)cc3)O[C@@H]1c1ccccc1N(CCS(=O)(=O)c1ccccc1)C2=O,-0.015,-0.302,0.188,0.0692,0.659,1.22,1.32,0.601 (inactive),0.261,-0.0391,1.55,-0.484 (inactive),-1.56 (inactive),0.793 (inactive),2.34,1.45 (inactive),-0.291,1.28,1.13,0.0153
CCOC(=O)[C@H]1C/C=C/C[C@H](C(=O)OCC)C(=O)O[C@H]2[C@@H](OC)O[C@H](CO)[C@@H](OC(=O)CCc3ccccc3)[C@@H]2OC1=O,-0.146,-0.267,0.461,-0.485,-1.08,0.815,-0.0615,-1.26 (inactive),-0.555,-0.169,0.182,0.491 (inactive),-1.29 (inactive),15.2 (active),0.0772,-0.677 (inactive),-0.132,0.0226,0.01,-0.314
NC(=O)N1C(=O)C2C(C1=O)C1C=C(CCCO)C2C(c2cccs2)N1Cc1cc2c(cc1Br)OCO2 (stereo not given),-0.137,0.314,-0.0036,0.0276,0.0449,0.453,1.16,-1.85 (inactive),0.117,-0.0645,0.0811,-1.75 (inactive),-0.498 (inactive),-1.79 (inactive),1.84,0.263 (inactive),-0.0362,0.0233,0.508,-0.0978
COCCOC(=O)N1C(=O)[C@@]2(c3cc(C#CC4=CCCCC4)ccc31)[C@H](C(=O)N1CCN(c3ncccn3)CC1)[C@H]1C(=O)O[C@H](c3ccccc3)[C@H](c3ccccc3)N1[C@@H]2c1ccc(O)cc1,-0.0505,0.181,0.0467,0.669,1.33,0.79,1.24,0.378 (inactive),0.442,0.208,1.53,0.783 (inactive),0.883 (inactive),2.1 (inactive),1.53,-0.56 (inactive),0.0848,0.568,1.09,0.0891
CC(C)CNC(=O)[C@@H]1c2ccccc2C(=O)N(Cc2cc(F)cc(C(F)(F)F)c2)[C@H]1c1ccc(CO)cc1,0.366,-0.23,0.0079,0.207,0.561,0.38,1.23,-1.78 (inactive),0.0604,-0.0237,1.4,-0.212 (inactive),-0.758 (inactive),-0.483 (inactive),1.73,2.93 (inactive),0.188,0.179,0.379,-0.0214
C[C@]12C(=O)N(CCCCCCO)[C@@H]3C(=O)N(c4ccc(Cl)cc4)CC=CC31O[C@@H]1/C=C\CCCOC(=O)C12 (stereo not given in full),0.299,-0.268,-0.121,-0.387,-1.02,0.0955,1.2,-0.621 (inactive),-0.21,-0.132,0.807,-2.23 (inactive),-1.63 (inactive),-0.695 (inactive),3.27,1.19 (inactive),-0.0665,-0.463,-0.353,-0.194
COc1cc2c(cc1OC)CN(C(=O)[C@@H]1[C@H]3C(=O)O[C@H](c4ccccc4)[C@H](c4ccccc4)N3[C@H](c3ccccc3OCCO)[C@@]13C(=O)Nc1ccc(C#CC4(O)CCCCCC4)cc13)CC2,-0.0079,0.955,-0.0573,0.201,0.463,0.935,1.2,-0.066 (inactive),-0.0613,-0.123,1.54,2.74 (inactive),0.563 (inactive),5.14 (inactive),2.09,2.26 (inactive),0,0.56,0.896,-0.0357

# Source: PubChem BioAssay
